The results in this text go back to PubChem BioAssay.

The test system of experiment [1] is Plasmodium falciparum Sir2 (PF13_0152, Sir2A). In words: pfSir2 binders on small-molecule microarrays, primary screen, biochemical, small-molecule microarray, 635 nm fluorescence (AID 1098).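 Further: score merges spot fluorescence intensity with its signal-to-noise ratio.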 Conditions: small-molecule microarray binding, fluorescence 635 nm; higher = more signal.
A short description of experiment [2]: small-molecule microarray binders of probe aDKK1, primary screen, biochemical, biotinylated probe, 635/667 nm fluorescence (AID 1099).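 Further: score merges 667nm spot fluorescence with signal to noise across triplicate slides.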 Conditions: higher = more signal.
Experiment [3] is described as follows: small-molecule microarray binders of probe aCHRDL2, primary screen, biochemical, biotinylated probe, 635/667 nm fluorescence (AID 1100). As to conditions: higher = more signal.
Experiment [4] in a line: splicing luciferase reporter signal modulators, primary screen, spliceosome inhibition project, cell-based, HEK293, splice +/- reporter (AID 1101).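 Further: HEK293 cells carrying a splicing-competent luciferase reporter gene; test concentration not given here.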 Conditions: luminescence, 24 h, higher = more signal, called active from +8 up or from −8 down.
The target of experiment [5] is Fibroblast growth factor 10 (Homo sapiens) (UniProt O15520). The experiment can be described thus: FGF10 binders on small-molecule microarrays, primary screen, biochemical, small-molecule microarray, 635 nm fluorescence (AID 1102). Conditions: FGF10 binding, fluorescence 635 nm, higher = more signal.
Experiment [6] deals with glycogen synthase kinase-3 (GSK3A per assay name; protocol says GSK3B). The experiment can be described thus: GSK3 binders on small-molecule microarrays, primary screen, biochemical, small-molecule microarray, 635 nm fluorescence, GSK3A (AID 1103). Further: the record names both GSK3A and GSK3B. Conditions: small-molecule microarray binding, fluorescence 635 nm; higher = more signal.
The target in experiment [7] is Epidermal growth factor receptor (Homo sapiens) (UniProt P00533). In words: EGFR binders on small-molecule microarrays, primary screen, biochemical, small-molecule microarray, 635 nm fluorescence (AID 1104).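 Further: score merges 667 nm emission intensity with spot signal to noise over triplicate slides.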 As to conditions: EGFR binding, higher = more signal.
The target of experiment [8] is Follistatin-related protein 3 (Homo sapiens) (UniProt O95633). In words: FSTL3 binders on small-molecule microarrays, primary screen, biochemical, small-molecule microarray, 635 nm fluorescence (AID 1105).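 Further: score merges emission near 667 nm and signal to noise per printed spot across three slides.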 Conditions: FSTL3 binding, higher = more signal.
For experiment [9], the target named is Dickkopf-related protein 1 (Homo sapiens) (UniProt O94907). The experiment can be described thus: DKK1 binders on small-molecule microarrays, primary screen, biochemical, small-molecule microarray, 635 nm fluorescence scan (AID 1106).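 Further: score merges emission near 667 nm with signal to noise over three replicate slides.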 As to conditions: DKK1 binding, higher = more signal.
For experiment [10], the system named is Inhibin beta A chain (activin A). In words: INHBA (activin A) binders on microarrays, primary screen, biochemical, small-molecule microarray, 635 nm fluorescence scan (AID 1107).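 Further: mouse activin A protein probed at 4.33 µg/mL on printed slides; score merges bound-protein fluorescence near 667 nm with spot signal-to-noise.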 As to conditions: small-molecule microarray binding, higher = more signal.
Experiment [11] concerns Human papillomavirus type 1a protein E7 (residues 44-93). In words: HPV1a E7 fragment binders on microarrays, primary screen, biochemical, small-molecule microarray, residues 44-93, 635 nm fluorescence (AID 1108).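 Further: E7 fragment applied at 1 µg/mL in TBST for 1 h at 4 C; score combines spot fluorescence with its signal to noise ratio.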 As to conditions: small-molecule microarray binding, fluorescence 635 nm; higher = more signal.
A short description of experiment [12]: modulators of HCV replicon luciferase signal, primary screen, HCV replication inhibitor project, Huh7 cells, luciferase reporter (AID 1109).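 Further: huh7 hepatoma cells harbouring a luciferase neomycin HCV replicon reporter; luciferase luminescence as measure of HCV replicon replication; test concentration not given here.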 Conditions: 48 h, higher = more signal. (In general: In antiviral work, replicon cells carry a viral genome segment that copies itself.)
Experiment [13] concerns the target Left-right determination factor 2 (Homo sapiens) (UniProt O00292). The experiment can be described thus: LEFTY2 binders on small-molecule microarrays, primary screen, biochemical, small-molecule microarray, 635 nm fluorescence scan (AID 1110). As to conditions: LEFTY2 binding, higher = more signal.
The target of experiment [14] is Calmodulin-1 (Homo sapiens) (UniProt P0DP23). In words: CALM1 binders on microarrays, EGTA buffer, profiling panel, biochemical, small-molecule microarray, Cy5-labelled CALM1 (AID 1111).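 Further: labelled calmodulin applied in Tris saline Tween buffer holding calcium plus EGTA and DTT.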 Conditions: Cy5-CALM1 binding fluorescence, higher = more signal.
Experiment [15] has the same target. In words: calcium-bound CALM1 binders on microarrays, profiling panel, artefact control for SMM control-protein annotation, biochemical, small-molecule microarray, Cy5-labelled CALM1, plus calcium (AID 1112).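 Further: score merges spot fluorescence with signal to noise from triplicate slides.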 Conditions: Cy5-CALM1 binding fluorescence, higher = more signal.
The nature of experiment [16]: small-molecule microarray binders of probe aWnt5a, primary screen, biochemical, biotinylated probe, 635/667 nm fluorescence (AID 1113).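 Further: score merges 667 nm fluorescence intensity with signal-to-noise per printed feature.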 Conditions: higher = more signal.
Experiment [17] is described as follows: small-molecule microarray binders of probe aShh, primary screen, biochemical, biotinylated probe, 635/667 nm fluorescence (AID 1114).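 Further: probe is biotin-labelled aShh protein from a stem cell growth factor screen; measures binding of labelled protein to compounds printed on the slide; score merges feature fluorescence at 667 nm with signal-to-noise.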 Conditions: higher = more signal.
A short description of experiment [18]: small-molecule microarray binders of probe aNog, primary screen, biochemical, biotinylated probe, 635/667 nm fluorescence (AID 1115).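 Further: probe is biotinylated aNog protein used at 0.15 µg/mL for 1 h at 4 C; z-score combines 667 nm fluorescence of each spot with its signal to noise.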 As to conditions: higher = more signal.
The target in experiment [19] is Torsin-1A-interacting protein 1 (Homo sapiens) (UniProt Q5JTV8). In words: LAP1 binders from COS7 cell lysate, primary screen, small-molecule microarray, 635/667 nm fluorescence (AID 1116). Conditions: COS7-hLAP1 lysate binding, 635 nm fluorescence, higher = more signal.
Experiment [20] deals with Alpha-bungarotoxin (Bungarus multicinctus) (UniProt P60615). The experiment can be described thus: alpha-bungarotoxin binders on microarray, profiling panel, artefact control for SMM control protein annotation, biochemical, small-molecule microarray, Alexa647 label, 635/667 nm fluorescence (AID 1117). Conditions: alpha-BTX-A647 binding fluorescence, higher = more signal.

The source made the active and inactive calls.

Left-right determination factor 2 (Homo sapiens), sequence (O00292 whole entry, looked up): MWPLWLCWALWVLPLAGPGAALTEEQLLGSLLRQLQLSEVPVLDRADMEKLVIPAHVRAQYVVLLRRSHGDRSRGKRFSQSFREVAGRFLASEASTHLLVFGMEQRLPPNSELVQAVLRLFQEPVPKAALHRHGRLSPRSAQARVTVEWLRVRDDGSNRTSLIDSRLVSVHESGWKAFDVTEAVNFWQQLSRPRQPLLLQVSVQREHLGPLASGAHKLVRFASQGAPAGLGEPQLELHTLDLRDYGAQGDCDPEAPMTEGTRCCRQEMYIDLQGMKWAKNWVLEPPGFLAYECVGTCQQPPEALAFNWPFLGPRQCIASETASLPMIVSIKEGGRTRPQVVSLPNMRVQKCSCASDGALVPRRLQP
Alpha-bungarotoxin (Bungarus multicinctus), sequence (P60615 whole entry, looked up): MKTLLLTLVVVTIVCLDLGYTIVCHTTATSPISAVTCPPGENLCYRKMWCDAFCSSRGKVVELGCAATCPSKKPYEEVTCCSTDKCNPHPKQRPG
Epidermal growth factor receptor (Homo sapiens), sequence (P00533 whole entry, looked up): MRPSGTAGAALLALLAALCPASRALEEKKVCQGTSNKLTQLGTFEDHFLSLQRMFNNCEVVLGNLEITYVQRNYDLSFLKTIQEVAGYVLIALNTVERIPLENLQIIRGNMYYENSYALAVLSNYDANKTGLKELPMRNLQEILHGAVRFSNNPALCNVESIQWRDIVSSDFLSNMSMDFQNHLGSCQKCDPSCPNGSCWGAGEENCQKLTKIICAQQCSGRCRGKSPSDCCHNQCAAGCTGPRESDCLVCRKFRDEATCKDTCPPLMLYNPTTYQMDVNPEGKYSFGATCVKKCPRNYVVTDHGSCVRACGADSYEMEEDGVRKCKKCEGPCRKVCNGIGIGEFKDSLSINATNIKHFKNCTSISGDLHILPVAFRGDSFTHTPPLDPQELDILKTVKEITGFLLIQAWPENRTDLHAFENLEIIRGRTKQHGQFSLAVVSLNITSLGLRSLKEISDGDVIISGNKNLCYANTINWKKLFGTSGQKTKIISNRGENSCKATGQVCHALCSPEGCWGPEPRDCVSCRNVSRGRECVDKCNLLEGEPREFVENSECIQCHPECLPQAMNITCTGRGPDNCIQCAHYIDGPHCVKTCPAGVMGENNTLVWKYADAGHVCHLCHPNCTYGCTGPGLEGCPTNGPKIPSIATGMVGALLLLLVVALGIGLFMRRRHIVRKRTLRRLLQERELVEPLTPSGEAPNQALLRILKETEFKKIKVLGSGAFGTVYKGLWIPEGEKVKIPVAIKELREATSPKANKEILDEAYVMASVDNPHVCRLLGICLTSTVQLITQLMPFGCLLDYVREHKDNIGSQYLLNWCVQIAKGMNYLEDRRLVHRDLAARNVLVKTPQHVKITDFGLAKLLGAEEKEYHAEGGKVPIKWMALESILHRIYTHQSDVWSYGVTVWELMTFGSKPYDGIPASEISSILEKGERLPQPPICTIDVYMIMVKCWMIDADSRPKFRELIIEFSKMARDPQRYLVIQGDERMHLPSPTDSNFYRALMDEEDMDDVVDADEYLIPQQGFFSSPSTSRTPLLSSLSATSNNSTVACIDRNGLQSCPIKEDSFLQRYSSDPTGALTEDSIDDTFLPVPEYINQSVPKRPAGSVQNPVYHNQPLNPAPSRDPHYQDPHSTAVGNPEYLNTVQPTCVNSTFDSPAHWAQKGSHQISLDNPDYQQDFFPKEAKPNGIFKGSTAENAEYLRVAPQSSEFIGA
Torsin-1A-interacting protein 1 (Homo sapiens), sequence (Q5JTV8 whole entry, looked up): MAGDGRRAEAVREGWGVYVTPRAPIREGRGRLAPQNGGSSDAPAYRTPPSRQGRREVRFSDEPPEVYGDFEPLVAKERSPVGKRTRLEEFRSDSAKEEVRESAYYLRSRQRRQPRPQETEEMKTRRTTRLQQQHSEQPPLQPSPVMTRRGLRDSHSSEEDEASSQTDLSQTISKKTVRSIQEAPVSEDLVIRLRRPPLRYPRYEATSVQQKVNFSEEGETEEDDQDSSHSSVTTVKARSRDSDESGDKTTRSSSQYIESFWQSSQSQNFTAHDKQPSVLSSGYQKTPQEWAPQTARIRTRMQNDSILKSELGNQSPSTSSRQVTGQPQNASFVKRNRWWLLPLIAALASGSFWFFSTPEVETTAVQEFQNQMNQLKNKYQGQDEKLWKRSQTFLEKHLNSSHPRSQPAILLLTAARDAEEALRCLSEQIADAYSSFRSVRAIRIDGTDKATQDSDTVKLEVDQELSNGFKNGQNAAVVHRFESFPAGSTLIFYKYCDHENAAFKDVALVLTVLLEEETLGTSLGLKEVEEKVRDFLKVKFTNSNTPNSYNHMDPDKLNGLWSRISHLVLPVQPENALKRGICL
Dickkopf-related protein 1 (Homo sapiens), sequence (O94907 whole entry, looked up): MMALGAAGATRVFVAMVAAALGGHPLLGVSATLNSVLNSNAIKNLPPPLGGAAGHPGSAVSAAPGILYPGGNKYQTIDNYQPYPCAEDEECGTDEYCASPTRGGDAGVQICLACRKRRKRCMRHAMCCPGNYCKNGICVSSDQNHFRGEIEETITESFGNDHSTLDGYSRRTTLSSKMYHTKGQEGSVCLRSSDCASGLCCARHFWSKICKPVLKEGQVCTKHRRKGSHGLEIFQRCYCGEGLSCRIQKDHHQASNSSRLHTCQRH
Follistatin-related protein 3 (Homo sapiens), sequence (O95633 whole entry, looked up): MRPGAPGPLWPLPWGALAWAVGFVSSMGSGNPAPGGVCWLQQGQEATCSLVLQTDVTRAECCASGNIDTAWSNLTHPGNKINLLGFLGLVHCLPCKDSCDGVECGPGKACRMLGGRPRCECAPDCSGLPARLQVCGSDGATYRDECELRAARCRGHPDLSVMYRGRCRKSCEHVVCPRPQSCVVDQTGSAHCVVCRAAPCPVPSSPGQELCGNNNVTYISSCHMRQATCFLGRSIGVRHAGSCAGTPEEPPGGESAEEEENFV
Fibroblast growth factor 10 (Homo sapiens), sequence (O15520 whole entry, looked up): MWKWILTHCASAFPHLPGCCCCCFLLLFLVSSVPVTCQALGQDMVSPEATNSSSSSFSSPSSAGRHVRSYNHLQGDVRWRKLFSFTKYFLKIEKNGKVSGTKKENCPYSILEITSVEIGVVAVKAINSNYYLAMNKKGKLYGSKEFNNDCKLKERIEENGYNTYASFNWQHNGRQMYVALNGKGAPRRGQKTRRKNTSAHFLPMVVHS

For `O=C1O[C@@H](c2ccccc2)[C@@H](c2ccccc2)N2[C@@H](c3ccccc3OCCO)[C@]3(C(=O)Nc4ccc(C#CC5(O)CCCCCC5)cc43)[C@@H](C(=O)Nc3nc4ccccc4s3)[C@H]12`, the composite z-score was 1.04 in experiment [1]; -0.0444 in [2]; -0.0735 in experiment [3]; 0.68 in experiment [5]; 1.25 in [6]; 0.369 in experiment [7]. The composite z-score in [8] is 0.996; in experiment [9], 0.28; in experiment [10], 0.251; in experiment [11], 1.38; in [13] it was 0.628; in [14], 0.688. Besides, the composite z-score is 0.226 in experiment [15]; -0.0495 in [16]; -0.0685 in experiment [17]; -0.0065 in experiment [18]; 0.367 in experiment [19]; 0.744 in experiment [20]. For the same compound, the z-score in experiment [4] was 0.554 (inactive); in experiment [12], -3.09.
As for `NC(=O)NCC#Cc1ccc2c(c1)[C@]1(C(=O)N2)[C@H](C(=O)NC[C@H](O)c2ccccc2)[C@H]2C(=O)O[C@H](c3ccccc3)[C@H](c3ccccc3)N2[C@@H]1c1ccc(O)cc1`, the composite z-score in [1] was 1.23; in [2], 0.0166; in experiment [3], -0.249; in [5], 0.893; in [6], 0.664; in [7] it was 0.575. Moreover, the composite z-score in [8] was 0.553; in experiment [9], 0.314; in experiment [10], 1.72; in experiment [11], 1.38; in [13] it was 0.691; in experiment [14], 2. The composite z-score in experiment [15] came to 0.916; in experiment [16] it was 0.551; in [17], 0.456; in experiment [18], 0.921; in experiment [19], 1.45; in experiment [20], 2.19. For the same compound, the z-score in experiment [4] was 0.37 (inactive); in experiment [12] it was -0.257.
As to `CC(=O)NCCCC[C@@H]1NC(=O)[C@H]2C[C@@H](C(=O)NCCCCCC[N+](C)(C)C)[C@@H](c3cccc(OCCO)c3)N2C1=O`, the composite z-score is 1.44 in [1]; -0.104 in [2]; -0.207 in [3]; 1.17 in experiment [5]; 0.917 in experiment [6]; 0.848 in [7]. The composite z-score in experiment [8] worked out at 1.58; in experiment [9], 1.85; in experiment [10], 0.695; in experiment [11], 1.1; in experiment [13], 1.02; in [14] it was 0.0227. Besides, the composite z-score in experiment [15] was -0.34; in experiment [16] it was -0.0792; in [17], -0.0709; in experiment [18], 0.019; in [19] it was 0.595; in experiment [20], 2.04. In addition, the figures for the z-score in [4] and in [12] were -1.6 (inactive) and -0.0914, respectively.
With `C=C[C@@H](COC(C)=O)N(Cc1ccc([N+](=O)[O-])cc1)S(=O)(=O)c1ccc(Br)cc1`, the composite z-score in [1] amounted to 0.566; in experiment [2], 0.965; in experiment [3] it was 0.992; in [5] it was 0.599; in experiment [6], 0.283; in [7] it was 0.292. In addition, the composite z-score is 0.352 in experiment [8]; -0.0075 in experiment [9]; 0.663 in [10]; -0.541 in experiment [11]; 0.59 in [13]; 0.989 in experiment [14]. Also, the composite z-score in experiment [15] is 0.729; in experiment [16], -0.0597; in experiment [17] it was -0.0709; in experiment [18], 0.392; in [19], 0.546; in experiment [20], 1.78. For the same compound, the z-score in [4] is -0.807 (inactive); in experiment [12], -0.365.
As for `CCOC(=O)C[C@H]1[C@H](OC(=O)Cc2ccc3c(c2)OCO3)[C@@H](NC(=O)C2CCCCC2)c2cc(OCCCO)ccc2N1C(=O)Cc1ccc(OC)cc1`, the composite z-score was 0.17 in experiment [1]; -0.244 in [2]; -0.214 in experiment [3]; 0.919 in experiment [5]; 0.646 in experiment [6]; 0.252 in experiment [7]. In addition, the composite z-score in [8] was determined as 0.297; in experiment [9] it was 0.316; in experiment [10] it was 0.561; in experiment [11], 1.21; in [13], 0.341; in experiment [14], 0.0855. Further, the composite z-score in [15] was -0.629; in [16], -0.001; in experiment [17] it was -0.0626; in experiment [18], -0.543; in experiment [19], -0.0511; in experiment [20], 0.199. The values for the z-score in experiment [4] and in [12] were -1.6 (inactive) and -1.39, respectively.
